Test [1] in a line: Nuclear factor erythroid 2-related factor 2/antioxidant responsive element (Nrf2/ARE) small molecule agonists: qHTS cell viability counter screen in human keratinocytes (AID 1919968; active = well fitted curve in the direction sought with a large enough effect in the repeat runs; an effect the other way counts as inactive or inconclusive; also: nearly all actives have a fitted effect of over 55% in size). The gist of the method: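 After a 5 h attachment period, ARE-reporter keratinocytes were dosed with compounds in DMSO and then cultured 23 h at 37 C. Cell viability came from CellTiter-Fluor signal read after a further 1 h.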

Test [2] has as its target Gonadotropin-releasing hormone receptor (Homo sapiens) (UniProt P30968). The experiment in a line: Human gonadotropin-releasing hormone receptor (GnRHR) small molecule agonists, calcium flux assay in GnRHR-HEK293 cells (AID 1920063). Also: nearly all actives have a fitted effect of over 35% in size. The gist of the method: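 We seeded human GnRHR-expressing HEK293 cells for 18 hours, loaded them with calcium dye for an hour at 37 C, added test compounds, and recorded fluorescence intensity kinetically for three minutes.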
(In general: Calcium flux is commonly read through the fluorescence of an indicator in the cells.)

Test [3] has as its target KiSS-1 receptor (Homo sapiens) (UniProt Q969F8). The experiment in a line: Human kisspeptin (KISS1R) small molecule agonists, calcium flux assay in KISS1R-HEK293 cells (AID 1920064; active = well fitted curve in the direction sought with a large enough effect in the repeat runs; an effect the other way counts as inactive or inconclusive). The method, boiled down: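 Kinetic calcium assay, 1 s sampling over 3 min at Ex/Em 480/540, in HEK293 cells engineered with human KISS1R; compounds delivered in DMSO after 1 h dye loading.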

Test [4] in a line: G protein-coupled receptor (GPCR) small molecule agonists, calcium flux assay: HEK293 wild type cell line counter screen (AID 1920065). The gist of the method:
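Calcium-sensitive dye, loaded 1 h at 37 C into cells cultured 18 h, reports compound-evoked calcium release as fluorescence (Ex/Em 480/540), measured over 3 min. Agonist mode; 15-point titrations, triplicate.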

Test [5] can be described thus: p53 small molecule agonists, cell-based qHTS assay with rat liver microsomes (AID 1963578). The gist of the method: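 p53RE-bla cells, 4,000/well, pre-incubated 5 h, then given compounds plus rat liver microsomes (0.5 mg/mL final) and NADPH (0.5 mg/mL final). Incubation 16 h at 37 C; beta-lactamase reporter read by LiveBLAzer fluorescence after 2 h at room temperature.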
In general terms: qHTS replaces the single test concentration by a dilution series.

Test [6] can be described thus: p53 small molecule agonists, cell-based qHTS assay with human liver microsomes: qHTS cell viability counter screen (AID 1963579). Also: nearly all actives have a fitted effect of over 45% in size. The method, boiled down: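 p53RE-bla cells, 4,000/well, dosed 5 hours after plating, with human liver microsomes (0.5 mg/mL final) plus NADPH (0.5 mg/mL final), 16 hours at 37 C. Viability read as CellTiter-Glo luminescence after 30 min at room temperature.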

A short description of test [7]: p53 small molecule agonists, cell-based qHTS assay with rat liver microsomes: qHTS cell viability counter screen (AID 1963580). Also: nearly all actives have a fitted effect of over 45% in size. The method, boiled down: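 p53RE-bla HCT-116 cells were exposed 16 h at 37 C to compounds with rat liver microsomes (0.5 mg/mL) and NADPH (0.5 mg/mL). Viability was measured in the same wells as ATP content by CellTiter-Glo luminescence.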

Test [8] has as its target 5-hydroxytryptamine receptor 2A (Homo sapiens) (UniProt P28223). In words: 5-hydroxytryptamine receptor 2A (HTR2A) small molecule antagonists, cell-based qHTS assay (AID 1963586). Also: nearly all actives have a fitted effect of over 45% in size. Also: potency is read from the fitted curve at half-maximal effect. The gist of the method:
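Antagonist-mode intracellular calcium assay: DOI (4 nM) added after 5 min compound pre-incubation at room temperature to dye-loaded HTR2A-CHO cells. Fluorescence followed for 3 min, sampled every second.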

Test [9] concerns the target Muscarinic acetylcholine receptor M1 (Homo sapiens) (UniProt P11229). The experiment in a line: Cholinergic receptor muscarinic 1 (CHRM1) small molecule antagonists, cell-based qHTS assay (AID 1963588). Also: nearly all actives have a fitted effect of over 40% in size. The method, boiled down: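 CHRM1-CHO calcium-flux assay, antagonist mode. Cells were seeded 18 h, dye-loaded 1 h at 37 C and given compound for 5 min at RT, then acetylcholine was added at 50nM. FDSS fluorescence was read 3 min; 15 concentrations, three runs.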

Test [10] has the same target. The experiment in a line: Cholinergic receptor muscarinic 1 (CHRM1) small molecule agonists, cell-based qHTS assay (AID 1963589). Also: nearly all actives have a fitted effect of over 35% in size. The gist of the method: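 Measures agonist-induced intracellular calcium rise. Stable human CHRM1 CHO line, 1 h dye load at 37 C, compounds from DMSO, kinetic fluorescence read.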
For test [11], the target named is Beta-2 adrenergic receptor (Homo sapiens) (UniProt P07550). In words: Adrenergic beta2 receptor (ADRB2) small molecule antagonists, cell-based qHTS assay (AID 1963592). Also: series mostly up to about 92 µM; nearly all actives have a fitted effect of over 50% in size. The gist of the method: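 Cells (CHO, stable ADRB2 overexpression) incubated 18-20hr at 37C; compounds added from DMSO; agonist mix (1nM isoproterenol, 100uM IBMX, 25uM Ro-20-1724) added; 0.5hr RT; d2-cAMP and anti-cAMP-cryptate added; 1hr RT; 665/615 nm read.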
Chain of Beta-2 adrenergic receptor (Homo sapiens) (P07550 whole entry, looked up): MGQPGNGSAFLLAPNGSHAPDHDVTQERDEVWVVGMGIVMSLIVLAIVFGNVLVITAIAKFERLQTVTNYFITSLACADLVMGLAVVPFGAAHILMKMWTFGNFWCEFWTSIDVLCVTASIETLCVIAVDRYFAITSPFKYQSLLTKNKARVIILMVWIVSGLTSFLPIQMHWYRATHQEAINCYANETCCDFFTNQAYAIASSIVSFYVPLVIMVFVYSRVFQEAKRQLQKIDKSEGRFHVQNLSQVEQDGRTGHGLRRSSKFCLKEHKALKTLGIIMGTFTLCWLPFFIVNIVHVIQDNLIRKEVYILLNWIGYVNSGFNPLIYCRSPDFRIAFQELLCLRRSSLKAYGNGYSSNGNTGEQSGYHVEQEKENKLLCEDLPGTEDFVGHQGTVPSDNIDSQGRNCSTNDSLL

The target of test [12] is D(2) dopamine receptor (Homo sapiens) (UniProt P14416). In words: Dopamine D2 receptor (DRD2) small molecule antagonists, cell-based qHTS assay (AID 1963595; active = well fitted inhibition curve with a large enough effect in the signal ratio in the repeat runs, with a control signal flat; the % refers to the signal ratio). The method, boiled down: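 Stable D2 receptor HEK293 line, 24 h after seeding. Compound preincubated 10 min, then quinpirole (12 nM) with forskolin analogue NKH477 (200 nM), 30 min, room temperature. Detection by time-resolved FRET of cAMP.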
Chain of D(2) dopamine receptor (Homo sapiens) (P14416 whole entry, looked up): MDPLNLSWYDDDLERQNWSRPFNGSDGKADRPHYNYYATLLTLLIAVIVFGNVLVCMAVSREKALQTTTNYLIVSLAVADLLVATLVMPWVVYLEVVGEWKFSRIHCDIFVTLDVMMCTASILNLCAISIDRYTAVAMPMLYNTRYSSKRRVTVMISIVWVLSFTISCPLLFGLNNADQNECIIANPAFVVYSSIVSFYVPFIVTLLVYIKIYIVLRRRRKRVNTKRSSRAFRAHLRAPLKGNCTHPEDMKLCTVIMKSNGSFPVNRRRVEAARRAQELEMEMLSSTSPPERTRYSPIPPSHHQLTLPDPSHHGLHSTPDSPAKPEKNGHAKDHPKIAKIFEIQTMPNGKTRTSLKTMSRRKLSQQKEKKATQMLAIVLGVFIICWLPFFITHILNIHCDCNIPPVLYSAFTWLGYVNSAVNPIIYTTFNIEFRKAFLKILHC

Test [13] can be described thus: p53 small molecule agonists, cell-based qHTS assay (AID 1963582; active = well fitted activation curve with a large enough effect in the signal ratio in the repeat runs, not every such curve was filed as active; the % refers to the signal ratio). The gist of the method:
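In this cell-based concentration-response screen, a p53 response element drives beta-lactamase; cells received DMSO-borne compounds after 5 h culture and were incubated a further 16 h before FRET substrate development.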

The target in test [14] is 5-hydroxytryptamine receptor 2A (Homo sapiens) (UniProt P28223). The experiment in a line: 5-hydroxytryptamine receptor 2A (HTR2A) small molecule agonists, cell-based qHTS assay (AID 1963587). Also: nearly all actives have a fitted effect of over 30% in size. The gist of the method:
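CHO cells stably expressing human HTR2A, plated 18 h, loaded with calcium dye 1 h at 37 C. Agonist mode: compounds added and intracellular calcium fluorescence recorded kinetically for 2 min at 1 sec intervals.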

A short description of test [15]: cAMP Responsive Elements (CRE) small molecule agonists, cell-based qHTS assay (AID 1963590). The method, boiled down:
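A CRE-responsive beta-lactamase reporter in HEK 293T cells was used. Treatment ran 3 h at 37 C; detection used LiveBLAzer B/G FRET substrate for 2 h at room temperature.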

A short description of test [16]: cAMP Responsive Elements (CRE) small molecule antagonists, cell-based qHTS assay (AID 1963591; active = well fitted inhibition curve with a large enough effect in the signal ratio in the repeat runs, not every such curve was filed as active; the % refers to the signal ratio; also: potency is read from the fitted curve at half-maximal effect). The method, boiled down:
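HEK293T cells carrying a CRE-driven beta-lactamase reporter receive compound and NKH477 (0.25 uM final) for 3 h. Fluorescence from LiveBLAzer B/G FRET substrate is read after 2 h at room temperature.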

The target in test [17] is D(2) dopamine receptor (Homo sapiens) (UniProt P14416). In words: Dopamine D2 receptor (DRD2) small molecule agonists, cell-based qHTS assay (AID 1963594). Also: nearly all actives have a fitted effect of over 35% in size. The gist of the method:
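HEK293 cells stably expressing human DRD2, pre-treated with PDE inhibitor Ro20-1724 (0.1 mM final) and compound 10 min at room temperature, then stimulated with NKH477 (200nM […]) for 30 min. cAMP read by HTRF (665/620 nm).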

Test [18] has as its target Beta-2 adrenergic receptor (Homo sapiens) (UniProt P07550). In words: Adrenergic beta2 receptor (ADRB2) small molecule agonists, cell-based qHTS assay (AID 1963593).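 Also: CHO cells stably overexpressing human ADRB2.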 The gist of the method:
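CHO cells stably over-expressing ADRB2 were plated overnight at 37C, then dosed with compounds plus a stimulation mix containing 100uM IBMX and 25uM Ro-20-1724 for 0.5hr at room temperature. cAMP was measured by HTRF competition, 1hr.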

A short description of test [19]: p53 small molecule agonists, cell-based qHTS assay: qHTS cell viability counter screen (AID 1963581). Also: nearly all actives have a fitted effect of over 45% in size. The gist of the method:
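Following 5 h attachment, HCT-116 p53RE-bla cells took up compound for 16 h at 37 C; the reporter was read with B/G FRET substrate (2 h RT), and viability then via CellTiter-Glo ATP luminescence.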

A short description of test [20]: p53 small molecule agonists, cell-based qHTS assay with human liver microsomes (AID 1963577). The gist of the method:
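p53RE-bla cells, 4,000/well, compound added after 5 h, with human liver microsomes 0.5 mg/mL and NADPH 0.5 mg/mL final; 16 h at 37 C, then LiveBLAzer 2 h RT, fluorescence.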

The results in this text go back to PubChem BioAssay (Tox21).

Records with an inconclusive call do not appear. Activity calls are given as the source filed them. Unless noted, calls follow the shape of the full dose curve.

Chain of 5-hydroxytryptamine receptor 2A (Homo sapiens) (P28223 whole entry, looked up): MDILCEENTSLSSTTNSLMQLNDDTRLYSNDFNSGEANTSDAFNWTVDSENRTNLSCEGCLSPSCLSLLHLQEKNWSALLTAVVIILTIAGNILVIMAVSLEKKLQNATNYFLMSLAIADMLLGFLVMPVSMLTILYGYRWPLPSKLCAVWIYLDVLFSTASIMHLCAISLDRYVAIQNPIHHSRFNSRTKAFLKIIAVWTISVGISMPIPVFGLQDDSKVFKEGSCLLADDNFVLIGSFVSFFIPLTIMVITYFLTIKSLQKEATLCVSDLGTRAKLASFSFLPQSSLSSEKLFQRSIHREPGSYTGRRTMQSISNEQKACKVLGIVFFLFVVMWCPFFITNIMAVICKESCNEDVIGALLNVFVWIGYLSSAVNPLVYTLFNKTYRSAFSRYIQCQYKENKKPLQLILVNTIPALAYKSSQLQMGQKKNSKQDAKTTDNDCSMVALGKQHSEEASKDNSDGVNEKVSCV
Chain of Gonadotropin-releasing hormone receptor (Homo sapiens) (P30968 whole entry, looked up): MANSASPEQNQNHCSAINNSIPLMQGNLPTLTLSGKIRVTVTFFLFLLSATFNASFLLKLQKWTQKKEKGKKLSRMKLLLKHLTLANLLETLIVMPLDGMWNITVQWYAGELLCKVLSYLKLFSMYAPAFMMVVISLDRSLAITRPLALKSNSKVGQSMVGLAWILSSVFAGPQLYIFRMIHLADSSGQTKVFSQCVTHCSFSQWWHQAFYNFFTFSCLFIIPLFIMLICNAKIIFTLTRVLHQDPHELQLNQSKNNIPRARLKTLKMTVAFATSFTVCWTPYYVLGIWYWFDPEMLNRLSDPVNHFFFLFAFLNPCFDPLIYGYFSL
Chain of KiSS-1 receptor (Homo sapiens) (Q969F8 whole entry, looked up): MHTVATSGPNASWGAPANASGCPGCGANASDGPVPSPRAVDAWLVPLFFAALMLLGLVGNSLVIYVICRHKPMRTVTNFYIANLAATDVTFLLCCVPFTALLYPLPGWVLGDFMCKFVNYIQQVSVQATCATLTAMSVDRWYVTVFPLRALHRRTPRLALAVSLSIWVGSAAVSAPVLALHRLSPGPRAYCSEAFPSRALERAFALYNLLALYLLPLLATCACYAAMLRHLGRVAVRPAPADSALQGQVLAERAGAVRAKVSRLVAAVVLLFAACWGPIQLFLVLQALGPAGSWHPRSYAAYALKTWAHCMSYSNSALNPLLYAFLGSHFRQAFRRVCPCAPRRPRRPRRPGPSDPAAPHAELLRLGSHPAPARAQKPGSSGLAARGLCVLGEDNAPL
Chain of Muscarinic acetylcholine receptor M1 (Homo sapiens) (P11229 whole entry, looked up): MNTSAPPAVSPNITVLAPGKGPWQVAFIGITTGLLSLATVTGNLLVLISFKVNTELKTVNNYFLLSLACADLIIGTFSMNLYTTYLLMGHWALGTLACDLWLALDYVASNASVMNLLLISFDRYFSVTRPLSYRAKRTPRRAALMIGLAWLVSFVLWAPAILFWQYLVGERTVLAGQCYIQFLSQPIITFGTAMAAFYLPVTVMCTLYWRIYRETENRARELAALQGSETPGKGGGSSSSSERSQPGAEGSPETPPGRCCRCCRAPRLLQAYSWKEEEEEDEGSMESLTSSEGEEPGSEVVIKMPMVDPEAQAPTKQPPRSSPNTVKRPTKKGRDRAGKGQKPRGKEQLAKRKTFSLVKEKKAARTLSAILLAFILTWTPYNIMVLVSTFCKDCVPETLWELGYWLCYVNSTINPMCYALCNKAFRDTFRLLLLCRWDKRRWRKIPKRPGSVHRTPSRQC

Turning to `CCCCC/C=C\C/C=C\C/C=C\C/C=C\CCCC(=O)NCC(=O)O`, the Potency result in [1], in test [2], in test [3], in test [4], in test [5] and in test [6] was “inactive” throughout. The Potency result in test [7], in test [9], in test [10], in [11] and in test [12] was “inactive” each time. Further, the Potency in test [8] was 14.5 µM (active).

`CCOCCOC(C)=O`: the Potency entry in test [1], in test [2], in [3], in test [4], in test [5] and in test [13] was “inactive” throughout. Besides, the Potency entry in test [14], in test [10], in test [15] and in [17] was “inactive” in each case. The Potency in test [16] is 12.8 µM (active).

Take `N#CN=C1SCCN1Cc1ccc(Cl)nc1`: the Potency result in test [1], in test [2], in [3], in test [4], in [5] and in [6] was “inactive” each time. Moreover, the Potency result in test [7], in [13], in test [8], in [14], in [9] and in [10] was “inactive” each time. The Potency entry in test [15], in [16], in test [11], in test [18], in test [17] and in test [12] was “inactive” throughout.

Turning to `CCOP(=S)(OCC)OC(Cl)C(Cl)(Cl)Cl` (stereo unspecified), the Potency result in test [1], in test [2], in test [3], in [4], in [6] and in test [7] was “inactive” in each case. For the same compound, the Potency entry in [19], in [13], in test [8], in test [14], in test [9] and in test [10] was “inactive” each time. The Potency result in test [15], in [16], in test [11] and in [17] was “inactive” each time.

Take `O=C(O)COc1nc(Cl)c(Cl)cc1Cl`: the Potency entry in [1], in test [2], in [3], in test [4], in [20] and in test [5] was “inactive” each time. Besides, the Potency entry in [7], in test [14], in test [9] and in [10] was “inactive” throughout.

Turning to `CC1(C)C(/C=C(\Cl)C(F)(F)F)C1C(=O)OC(C#N)c1cccc(Oc2ccccc2)c1` (stereo unspecified), the Potency result in test [1], in [2], in test [3], in test [4], in test [5] and in test [6] was “inactive” throughout. Moreover, the Potency result in test [7], in [19], in test [13], in [14], in test [9] and in test [10] was “inactive” throughout. For the same compound, the Potency entry in test [15], in [16], in test [11], in test [17] and in test [12] was “inactive” in each case.

Take `CN=CNc1ccc(C)cc1C`: the Potency entry in test [1], in [2], in [3], in test [4], in test [5] and in test [6] was “inactive” throughout. The Potency entry in test [7], in test [13], in [8], in test [14], in test [9] and in [10] was “inactive” in each case. Moreover, the Potency entry in [15], in [16], in [11], in test [18] and in test [17] was “inactive” each time.
